This is an account of results in PubChem BioAssay (Tox21).

SMILES strings stand for the structures. “And” between values parts separate entries of the source, which are not always exact repeats. Equal entries are not always repeated. Results filed as inconclusive are left out. Some compounds were tested as several samples or in several runs, with calls that do not always agree. The source made the active and inactive calls. Unless noted, calls follow the shape of the dose curve; as a rule, active = well fitted curve in the direction sought with a large enough effect in the repeat runs; inconclusive = weak or mixed curves; inactive = no such curve, though single readings can be large; an effect the other way counts as inactive or inconclusive.

Test [1] in a line: qHTS assay to identify small molecule agonists of the peroxisome proliferator-activated receptor delta (PPARd) signaling pathway - cell viability counter screen (AID 743211). Also: nearly all actives have a fitted effect of over 55% in size. Also: potency is read from the fitted curve at half-maximal effect. In a few lines: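 Counter screen for cytotoxicity run in parallel with the PPARd reporter screen. Beta-lactamase reporter HEK293H cells exposed to compounds 17 h; ATP-based CellTiter-Glo luminescence quantified viability.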
A general note: Quantitative high-throughput screening tests each substance at several concentrations.

Test [2] addresses Peroxisome proliferator-activated receptor delta (Homo sapiens) (UniProt Q03181). Kind of test: qHTS assay to identify small molecule antagonists of the peroxisome proliferator-activated receptor delta (PPARd) signaling pathway (AID 743215; active = well fitted inhibition curve with a large enough effect in the signal ratio in the repeat runs, not every such curve was filed as active; the % refers to the signal ratio;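 also: cells stimulated with agonist L165041 at 300 nM final during compound exposure; series mostly up to about 62 µM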). The method, boiled down: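 Inhibition of L165041-driven (300 nM final) PPARd signaling is scored in HEK293H UAS-bla cells. Exposure lasts 17 h at 37 C; beta-lactamase activity is then read by FRET substrate fluorescence after 2 h at room temperature.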

Test [3] in a line: qHTS assay to identify small molecule agonists of the farnesoid-X-receptor (FXR) signaling pathway - cell viability counter screen (AID 743218). Also: nearly all actives have a fitted effect of over 45% in size. Also: potency is read from the fitted curve at half-maximal effect. In a few lines: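 Cytotoxicity counter-screen run in parallel, same wells: FXR-UAS-bla HEK 293T cells dosed 16 h at 37 C, viability read by CellTiter-Glo luminescence after 30 min at room temperature.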
The nature of test [4]: qHTS assay to identify small molecule antagonists of the farnesoid-X-receptor (FXR) signaling pathway - cell viability counter screen (AID 743221; active = well fitted cell-killing curve with a large enough effect in the repeat runs, not every such curve was filed as active; also: nearly all actives have a fitted effect of over 50% in size; also: potency is read from the fitted curve at half-maximal effect). The method, boiled down: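 Multiplexed counter screen: viability of FXR-bla HEK 293T cells under agonist stimulation by chenodeoxycholic acid (50 uM, final) and test compound for 16 h at 37 C, measured by CellTiter-Glo luminescence in the reporter wells.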

Test [5] deals with Vitamin D3 receptor (Homo sapiens) (UniProt P11473). Kind of test: qHTS assay to identify small molecule agonists of the vitamin D receptor (VDR) signaling pathway (AID 743222; calls by dose curve). The method, boiled down: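 Quantitative HTS agonist-mode screen: compounds in DMSO were pin-transferred onto VDR-bla cells and incubated 16 h at 37C, 5% CO2. Reporter activity was detected with LiveBLAzer B/G FRET substrate after 2 h at room temperature.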
Vitamin D3 receptor (Homo sapiens), sequence (P11473 whole entry, looked up): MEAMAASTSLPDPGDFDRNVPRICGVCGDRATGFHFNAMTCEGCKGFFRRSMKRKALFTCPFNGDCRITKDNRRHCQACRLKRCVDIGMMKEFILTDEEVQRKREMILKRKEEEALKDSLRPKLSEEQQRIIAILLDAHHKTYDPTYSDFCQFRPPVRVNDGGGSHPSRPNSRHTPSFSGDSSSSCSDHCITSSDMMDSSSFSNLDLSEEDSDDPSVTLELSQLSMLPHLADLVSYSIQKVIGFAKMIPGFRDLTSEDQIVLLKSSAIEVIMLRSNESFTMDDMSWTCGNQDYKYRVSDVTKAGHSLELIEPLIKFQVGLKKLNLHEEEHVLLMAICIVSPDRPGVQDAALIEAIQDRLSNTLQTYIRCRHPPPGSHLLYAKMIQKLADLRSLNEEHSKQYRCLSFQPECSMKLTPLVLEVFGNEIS

Test [6] concerns the target Bile acid receptor (Homo sapiens) (UniProt Q96RI1). Briefly: qHTS assay to identify small molecule antagonists of the farnesoid-X-receptor (FXR) signaling pathway (AID 743217; active = well fitted inhibition curve with a large enough effect in the signal ratio in the repeat runs, not every such curve was filed as active; the % refers to the signal ratio; also: potency is read from the fitted curve at half-maximal effect). In a few lines:
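Antagonist mode against 50 uM (final) chenodeoxycholic acid stimulation in FXR-bla HEK 293T cells, 16 h at 37 °C. Inhibition detected as reduced beta-lactamase activity via LiveBLAzer B/G FRET fluorescence after 2 h at room temperature.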

Test [7] in a line: qHTS assay to identify small molecule antagonists of the peroxisome proliferator-activated receptor delta (PPARd) signaling pathway - cell viability counter screen (AID 743213). Also: nearly all actives have a fitted effect of over 50% in size. Also: potency is read from the fitted curve at half-maximal effect. The method, boiled down:
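PPARd-bla HEK293H cells were treated with compounds plus agonist L165041 (300 nM final) for 17 h at 37 C. Viability was then read in the same wells by CellTiter-Glo luminescence after 30 min at room temperature.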

Test [8] deals with Bile acid receptor (Homo sapiens) (UniProt Q96RI1). Briefly: qHTS assay to identify small molecule agonists of the farnesoid-X-receptor (FXR) signaling pathway (AID 743220; active = well fitted activation curve with a large enough effect in the signal ratio in the repeat runs, not every such curve was filed as active; the % refers to the signal ratio). The method, boiled down: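 Beta-lactamase reporter under UAS control in GeneBLAzer FXR HEK 293T cells (5000/well) measured with LiveBLAzer FRET substrate after 2 h at room temperature. Compound exposure lasted 16 h at 37C.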
Bile acid receptor (Homo sapiens), sequence (Q96RI1 whole entry, looked up): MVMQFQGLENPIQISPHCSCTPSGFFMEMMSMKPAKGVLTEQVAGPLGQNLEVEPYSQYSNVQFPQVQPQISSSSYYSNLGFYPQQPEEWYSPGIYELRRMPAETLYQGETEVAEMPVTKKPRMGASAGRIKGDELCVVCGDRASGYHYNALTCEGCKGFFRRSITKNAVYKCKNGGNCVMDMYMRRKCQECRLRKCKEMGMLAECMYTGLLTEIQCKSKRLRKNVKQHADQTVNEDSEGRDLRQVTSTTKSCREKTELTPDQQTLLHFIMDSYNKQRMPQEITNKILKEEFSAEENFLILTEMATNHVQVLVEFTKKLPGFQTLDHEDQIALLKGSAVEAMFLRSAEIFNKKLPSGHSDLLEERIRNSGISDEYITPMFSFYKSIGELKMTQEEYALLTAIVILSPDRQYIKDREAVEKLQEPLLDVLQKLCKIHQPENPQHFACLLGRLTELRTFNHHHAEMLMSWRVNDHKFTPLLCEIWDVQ

Test [9] deals with Vitamin D3 receptor (Homo sapiens) (UniProt P11473). Kind of test: qHTS assay to identify small molecule antagonists of the vitamin D receptor (VDR) signaling pathway (AID 743223; active = well fitted inhibition curve with a large enough effect in the signal ratio in the repeat runs, not every such curve was filed as active; the % refers to the signal ratio; also: potency is read from the fitted curve at half-maximal effect). The method, boiled down: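 Cells carrying a VDR-driven beta-lactamase reporter (VDR-bla) were co-treated with compound and 3 nM final 1alpha,25-dihydroxyvitamin D3 for 16 h at 37C; reporter activity was measured as FRET substrate fluorescence after 2 h at room temperature.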

Peroxisome proliferator-activated receptor delta (Homo sapiens), sequence (Q03181 whole entry, looked up): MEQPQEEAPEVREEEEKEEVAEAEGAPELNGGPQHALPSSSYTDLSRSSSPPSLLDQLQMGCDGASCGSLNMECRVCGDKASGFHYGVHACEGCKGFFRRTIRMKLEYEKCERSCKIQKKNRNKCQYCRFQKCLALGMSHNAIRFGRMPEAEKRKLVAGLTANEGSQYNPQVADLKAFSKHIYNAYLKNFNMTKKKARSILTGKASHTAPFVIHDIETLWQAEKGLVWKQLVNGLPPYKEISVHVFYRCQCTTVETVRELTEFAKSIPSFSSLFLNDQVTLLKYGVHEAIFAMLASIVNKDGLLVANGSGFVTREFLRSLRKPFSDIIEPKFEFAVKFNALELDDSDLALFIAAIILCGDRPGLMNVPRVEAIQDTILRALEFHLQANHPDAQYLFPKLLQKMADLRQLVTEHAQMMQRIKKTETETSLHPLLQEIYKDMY

With `Clc1ccc2n[nH]nc2c1`, the Potency result in test [1], in test [2], in test [3], in test [4] and in test [5] was “inactive” throughout.
With `C[C@H](CCC(=O)O)[C@H]1CC[C@H]2[C@@H]3CC[C@@H]4C[C@H](O)CC[C@]4(C)[C@H]3CC[C@]12C`, the Potency result is “inactive and 54.9 µM (active)” in test [1]; “inactive and 43.6 µM (active)” in [4]. In addition, the Potency result in test [2] was “inactive”.
As for `CC(=O)N1CCN(c2ccc(OC[C@H]3CO[C@](Cn4ccnc4)(c4ccc(Cl)cc4Cl)O3)cc2)CC1`, the Potency in test [1] is 34.7 µM (active); in test [6], 43.6 µM (active); in test [3] it was 49 µM (active); in [4], 54.9 µM (active).
For `N#CSc1ccc(N)c([N+](=O)[O-])c1`, the figures for the Potency in [1] and in [7] were 55.3 µM (active) and 49.3 µM (active), respectively. For the same compound, in test [8], the Potency entry was “inactive”.
Regarding `CC1=C(C(=O)OC(C)C)C(c2cccc([N+](=O)[O-])c2)C(C(=O)OC2CN(C(c3ccccc3)c3ccccc3)C2)=C(N)N1` (stereo not given), the results for the Potency in test [1], in [3] and in test [4] were 11.9 µM (active), 13.3 µM (active) and 26.6 µM (active), respectively. Moreover, the Potency result in test [2] was “inactive”.
For `O=c1[nH]cnc2nc[nH]c12`, the Potency entry in test [1], in [6], in [3], in test [8] and in [4] was “inactive” throughout.
For `CCCCCCCCn1sc(Cl)c(Cl)c1=O`, the Potency in test [1] is 3.09 µM (active); in test [6], 43.6 µM (active); in [3] it was 4.36 µM (active); in test [4], 9.77 µM (active).
As for `Oc1ccc(Cl)cc1Sc1cc(Cl)ccc1O`, the Potency in [1] is 19.5 µM (active) and 26.6 µM (active); in test [3], 34.6 µM (active) and 29.8 µM (active); in test [4], 48.9 µM (active). For the same compound, the Potency entry in test [8], in [5] and in test [9] was “inactive” each time.
Turning to `CCCCCCCCOc1ccccc1C(=O)Nc1ccc(C(=O)OCC[N+](C)(CC)CC)cc1`, in [1], the Potency was 26.6 µM (active). For the same compound, the Potency entry in test [6], in test [3], in test [8], in test [5] and in [9] was “inactive” each time.
`CCOC(=O)O[C@]1(C(=O)OCCl)CC[C@H]2[C@@H]3CCC4=CC(=O)C=C[C@]4(C)[C@H]3[C@@H](O)C[C@@]21C`: the Potency entry in [1], in test [6], in [3], in test [4] and in test [9] was “inactive” each time.
As for `CCCCCCCCCCCCCCCC[N+](C)(C)CCN(Cc1ccc(OC)cc1)c1ncccn1`, the Potency is 13.3 µM (active) in [1], 29.8 µM (active) in [3], 26.6 µM (active) in test [4] and 21.3 µM (active) in test [9]. Moreover, the Potency entry in test [2] and in [8] was “inactive” in each case.
As to `CC(C)(C)c1ccc(C(=O)O)cc1`, the Potency result in test [1], in test [3], in [8], in test [4] and in test [5] was “inactive” each time.
For the compound `CCCC(=O)OC[C@@H](OC(=O)CCC)[C@@H](OC(=O)CCC)[C@H](Cn1c2nc(=O)[nH]c(=O)c-2nc2cc(C)c(C)cc21)OC(=O)CCC`, the Potency entry in test [1], in test [3] and in test [4] was “inactive” throughout.
Regarding `CCOC(=O)c1nc(C(Cl)(Cl)Cl)n(-c2ccc(Cl)cc2Cl)n1`, the Potency is 54.9 µM (active) in test [1] and 49 µM (active) in [7]. Also, the Potency result in test [8] and in test [5] was “inactive” throughout.
Turning to `CCC1=C[C@@H]2CN(C1)Cc1c([nH]c3ccccc13)[C@@](C(=O)OC)(c1cc3c(cc1OC)N(C)[C@H]1[C@@](O)(C(=O)OC)[C@H](OC(C)=O)[C@]4(CC)C=CCN5CC[C@]31[C@@H]54)C2`, the Potency is 29.8 µM (active) in test [1] and 26.6 µM (active) in test [3]. In addition, the Potency result in [2] and in [5] was “inactive” throughout.
Consider `CCc1cc(Cc2cc(CC)cc(C(C)(C)C)c2O)c(O)c(C(C)(C)C)c1`, for which the Potency in [1] is 7.76 µM (active); in test [7] it was 6.92 µM (active); in test [3] it was 11 µM (active); in test [4], 11 µM (active); in test [9], 17.4 µM (active).
`c1cc(C(c2ccc(OCC3CO3)cc2)c2ccc(OCC3CO3)cc2)ccc1OCC1CO1` (stereo not given): the Potency in [1] is 54.9 µM (active). Besides, the Potency result in test [7] and in test [4] was “inactive” in each case.
As for `CCCCCCCC[N+](CCCCCCCC)(CCCCCCCC)CCCCCCCC`, the Potency is 6.15 µM (active) in [1], 6.9 µM (active) in [7] and 21.8 µM (active) in [4].
For `Nc1ccc2c3c(cccc13)-c1ccccc1-2`, in that order: 55.5 µM (active), 49.5 µM (active) and “inactive”.
`O=C1C=CC(=O)N1`: the Potency was 40 µM (active) in test [1] and 44.8 µM (active) in test [7]. Besides, the Potency result in [8] and in test [5] was “inactive” throughout.
